The list is not random: actives were taken first. Their share in the collection is about 10%.
Six1-Eya2 inh: qHTS Assay for Inhibitors of the Six1/Eya2 Interaction | AlphaScreen GST-Six1/His-Eya2 binding, biochemical; active compounds read low | activity change, % (no concentration beside the values) | actives 0.56% (n = 360,000) | AID 651725, 2012; in the data active means activity change below about -65%; inconclusive means mostly about -30% to -63%; further: on the % scale 0 is the no-effect control and ±100 the full control effect
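GST-Six1 + His-Eya2 (5X stock: 250/500 nM); Tris pH 8.0, 300 mM NaCl, 0.05% BSA, 0.02% Tween 20; GSH donor/Ni acceptor beads; 1 h 37 °C dark; AlphaScreen readout.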
JMJD2A Tudor: qHTS Assay for Inhibitors of JMJD2A-Tudor Domain; actives 4.4% (n = 390,000); Potency, µM (series often up to 114 µM), without a hit: at the top dose activity change, negative = inhibition, actives largely listed as inhibitors; AlphaScreen JMJD2A-Tudor / H3K4me3 peptide binding; Lysine-specific demethylase 4A (Homo sapiens), O75164; further: potency means the concentration at half of the fitted maximal effect; on the % scale 0 is the no-effect control and ±100 the full control effect; nearly all actives have a fitted effect of over 50% in size
G9a block: qHTS Assay for Inhibitors of Histone Lysine Methyltransferase G9a | AID 504332, 2011 | Histone-lysine N-methyltransferase EHMT2 (Homo sapiens), Q96KQ7 | Potency, µM (titrated, usually from 102 µM), inactives show top-dose activity, negative = inhibition, hits mostly inhibitors | G9a H3K9 monomethylation, AlphaScreen, 2 h | actives 8.8% (n = 350,000); further: potency means the concentration at half of the fitted maximal effect; on the % scale 0 is the no-effect control and ±100 the full control effect; nearly all actives have a fitted effect of over 75% in size
Target sequence (Q96KQ7 913-1193 limits assumed): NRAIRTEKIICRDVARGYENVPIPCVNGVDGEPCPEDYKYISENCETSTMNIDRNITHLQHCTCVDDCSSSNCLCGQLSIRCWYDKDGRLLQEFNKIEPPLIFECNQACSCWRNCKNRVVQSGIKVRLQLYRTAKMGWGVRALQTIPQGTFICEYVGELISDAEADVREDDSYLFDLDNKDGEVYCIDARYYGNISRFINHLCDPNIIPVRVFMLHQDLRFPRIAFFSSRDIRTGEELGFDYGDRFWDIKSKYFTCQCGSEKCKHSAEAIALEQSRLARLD
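Methyltransferase reactions run at room temperature for 2 h (20 nM enzyme, 500 nM biotin-H3K9 peptide, 20 uM SAM) after a 15 min compound preincubation; product detected by AlphaScreen beads and anti-H3K9me1 antibody.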
BAZ2B inh: qHTS Assay for Inhibitors of BAZ2B; Potency, µM (series often up to 114 µM), inactives show top-dose activity change, negative = inhibition, most hits filed as inhibitors; AID 504333, 2011; actives 4.4% (n = 360,000); Bromodomain adjacent to zinc finger domain protein 2B (Homo sapiens), Q9UIF8; AlphaScreen BAZ2B-H3K14Ac peptide displacement; further: potency means the concentration at half of the fitted maximal effect; on the % scale 0 is the no-effect control and ±100 the full control effect; nearly all actives have a fitted effect of over 60% in size
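BAZ2B (50 nM) with biotin-H3(5-23)K14Ac peptide (50 nM) in PBS pH 7.4, 0.01% Tween-20, preformed 30 min, then compound 30 min at room temperature; top concentration 110uM. AlphaScreen streptavidin donor/nickel chelate acceptor beads (10 ug/mL final), 20 min dark, signal read.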
HP1b binding inh: HTS for Inhibitors of HP1-beta Chromodomain Interactions with Methylated Histone Tails | Chromobox protein homolog 1 (Homo sapiens), P83916 | AlphaScreen HP1-beta / biotin-H3K9me3 peptide binding | Potency, µM (top dose mostly 114 µM), inactives show top-dose activity change, negative = inhibition, actives largely listed as inhibitors | actives 0.56% (n = 390,000) | AID 540317, 2011; further: potency means the concentration at half of the fitted maximal effect; nearly all actives have a fitted effect of over 70% in size
Target sequence (P83916 whole entry, looked up): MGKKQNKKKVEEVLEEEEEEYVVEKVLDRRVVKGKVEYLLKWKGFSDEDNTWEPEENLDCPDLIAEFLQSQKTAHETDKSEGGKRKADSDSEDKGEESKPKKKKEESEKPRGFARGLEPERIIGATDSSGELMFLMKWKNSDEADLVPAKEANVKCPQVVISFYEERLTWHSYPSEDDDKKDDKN
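AlphaScreen: HP1-beta (50 nM) preformed 30 min with biotin-H3(1-18)K9me3 peptide (50 nM) in PBS pH 7.4, 0.01% Tween-20. Compound added for 30 min at RT, then streptavidin donor/nickel chelate acceptor beads (10 ug/mL) for 30 min.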
CtBP-E1A inh: qHTS Assay for Inhibitors of the CtBP/E1A Interaction; CtBP / adenovirus E1A interaction (AlphaScreen); AlphaScreen GST-E1A/His-CtBP binding, 1536-well; active compounds read low; activity change, % (test concentration not listed); actives 0.49% (n = 340,000); AID 651724, 2012; in the data active means activity change below about -65%; inconclusive means mostly about -30% to -63%; further: on the % scale 0 is the no-effect control and ±100 the full control effect
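Homogeneous bead-based format: GST-tagged E1A captured on glutathione donor beads, His-tagged CtBP on nickel acceptor beads; compounds precede bead addition by 2 h at 37 °C.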
* marks the source's active call; other numbers are inactive results; u = inconclusive; x = not tested or not shown; [ ] = dose if it differs, or a comment. Unless noted, the call rests on the fitted dose curve; in most records, active means well fitted inhibition curve with a large enough effect; inconclusive means small, poorly fitted or top-dose-only effect; inactive means no such curve, though single readings can be large or run the other way.

SMILES	Six1-Eya2 inh	JMJD2A Tudor	G9a block	BAZ2B inh	HP1b binding inh	CtBP-E1A inh
COc1cccc2cc(C(=O)N(Cc3cccs3)Cc3cccs3)c(=O)oc12	x	-2.1%	x	x	20.8%	x
COc1cc(CNn2c(C)n[nH]c2=S)cc(Br)c1OCc1ccc(F)cc1	-5.4	-31.2%	22.4µM*	u	2.7%	-6.1
CCc1ccc(N2CC(c3nc4ccccc4n3Cc3ccccc3C)CC2=O)cc1 (stereo not drawn)	x	-19.9%	1.7%[59 µM]	-26.4%	9.6%	x
CNc1nc(-c2ccc3c(c2)CCN3C(=O)c2ccccc2C)cs1	-17.2	u	22.4µM*	50.1µM*	u	-1.1
COc1ccc2c(c1)[N+](C)(C)C(C)(C)C=C2C	-2.8	17.8µM*	u	-22.1%	u	x
O=C(Oc1ccc(F)c(F)c1)c1ccc2c(=O)n3c(nc2c1)CCC3	-6.2	1.4%	u	-3.5%	35.8%	0.3
N#CC1=C(N)C2=C(N3CCCCC3)CCCC2C1(C#N)C#N (stereo not drawn)	-16.1	-29.8%	u	50.1µM*	12.2%	-25.7
O=C1CC(c2nc3ccccc3n2CCC2CCCCC2)CN1c1ccccc1Cl (stereo not drawn)	x	-32.9%	-11.8%[59 µM]	u	-15.3%	x
COc1ccc(CCNCc2c(C(=O)O)c(C)n(Cc3cccc(Cl)c3)c2C)c(OC)c1OC	x	-14.4%	-0.6%[59 µM]	-13.5%	26.4%	x
CCCOc1ccc(C(=O)Nc2ccc3oc(-c4ccncc4)nc3c2)cc1	x	-17.6%	3.3%[59 µM]	-1.9%	39.1%	x
c1cnc(N2CCN(c3ncc4c(n3)CCNC4)CC2)nc1	x	u	u	u	54.0%	x
COc1ccc2oc(C(=O)NCC(c3ccco3)N(C)C)c(C)c2c1 (stereo not drawn)	-8.7	-26.9%	u	50.1µM*	-9.1%	-2.2
NC(=O)N1N=C2/C(=C/c3ccccc3)CCCC2C1c1ccccc1 (stereo not drawn)	-7.8	-23.3%	9.6%	-17.0%	-2.9%	-1.6
Cc1ccc2c(cnn2C(=O)CCC(=O)NCc2cccc(Br)c2)c1	6.4	-8.5%	x	8.0%	38.6%	8.5
COc1cc(-c2nc3ccc4ccccc4c3c3c2CCC3)cc(OC)c1O	-28.7	u	79.4µM*	u	u	9.1
CN(C(=O)CSc1nc2ccccc2n1CC(=O)NCc1ccc(F)cc1)c1ccc(F)cc1	x	-14.6%	-0.9%[59 µM]	1.0%	15.3%	x
CSc1cccc(N2CC(C(=O)N(CC(C)C)c3c(N)n(Cc4ccccc4)c(=O)[nH]c3=O)CC2=O)c1 (stereo not drawn)	-1.0	-29.0%	39.8µM*	u	25.8%	4.8
C=CCc1cc(Cl)ccc1OCCCNC(C)CC (stereo not drawn)	12.3	22.4µM*	10µM*	-30.5%	u	0.5
COc1ccc2[nH]c(C)c(C(=O)CN(C)C)c2c1	-0.9	-5.5%	-3.4%[2.33 µM]	8.7%	22.9%	8.5
CCOC(=O)c1nc(N/N=C/c2ccccc2)sc1Br	-3.9	-19.2%	44.7µM*	-30.3%	8.8%	-6.5
C=CCn1c(CC#N)nnc1N1CCOCC1	-1.5	u	u	50.1µM*	21.0%	3.5
CC(C)(C)C(=O)Oc1cccc(Nc2ncnc3ccccc23)c1	-0.4	-12.5%	x	-1.7%	35.1%	9.8
CCOc1ccccc1NC(=O)CN1Cc2ccccc2C1=O	x	-15.5%	5.2%[59 µM]	4.1%	-12.0%	x

High-throughput results deposited in PubChem BioAssay by National Center for Advancing Translational Sciences (NCATS).
